ChEMBL document CHEMBL3988442, “University of Dundee, Small-Polar-MMV Screening Library” (2021)
For part of these data: Entries with a potency or affinity are not part of this list.

Columns and labels:
[1] = target: T1, Methionyl-tRNA synthetase, putative (Leishmania donovani (strain BPK282A1)) (UniProt E9BF75); assay: Leishmania donovani Methionine tRNA synthetase (LdMetRS):v7. Dose response assay; assay type: functional; set-up: conc 80 nM, time 150 minutes
T1 sequence (whole entry): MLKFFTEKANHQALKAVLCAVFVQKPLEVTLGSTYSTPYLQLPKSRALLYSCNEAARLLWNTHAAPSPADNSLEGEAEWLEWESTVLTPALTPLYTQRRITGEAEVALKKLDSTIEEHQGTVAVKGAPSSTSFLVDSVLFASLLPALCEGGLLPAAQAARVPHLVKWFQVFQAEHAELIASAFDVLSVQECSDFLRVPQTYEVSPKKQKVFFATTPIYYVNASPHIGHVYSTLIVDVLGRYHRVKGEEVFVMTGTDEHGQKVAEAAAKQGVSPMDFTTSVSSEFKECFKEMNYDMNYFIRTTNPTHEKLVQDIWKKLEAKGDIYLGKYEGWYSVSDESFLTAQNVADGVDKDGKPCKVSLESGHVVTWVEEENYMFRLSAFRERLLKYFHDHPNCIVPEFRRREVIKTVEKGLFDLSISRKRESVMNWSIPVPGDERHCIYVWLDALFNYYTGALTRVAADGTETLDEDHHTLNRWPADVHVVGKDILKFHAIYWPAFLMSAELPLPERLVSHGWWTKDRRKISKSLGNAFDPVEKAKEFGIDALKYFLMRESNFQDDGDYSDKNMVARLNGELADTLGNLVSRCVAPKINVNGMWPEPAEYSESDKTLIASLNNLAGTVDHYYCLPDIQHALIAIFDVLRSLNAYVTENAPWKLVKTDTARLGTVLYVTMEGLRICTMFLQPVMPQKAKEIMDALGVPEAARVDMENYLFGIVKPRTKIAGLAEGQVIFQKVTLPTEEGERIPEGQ

[2] = target: Protein translocase subunit SecA (Escherichia coli (strain K12)) (UniProt P10408); assay: Assay to Identify E. coli SecA ATPase Inhibitors; assay type: functional; set-up: scale not given: direction of the effect not stated beside the values; conditions: 30 µM
Chain of Protein translocase subunit SecA (Escherichia coli (strain K12)) (P10408 whole entry): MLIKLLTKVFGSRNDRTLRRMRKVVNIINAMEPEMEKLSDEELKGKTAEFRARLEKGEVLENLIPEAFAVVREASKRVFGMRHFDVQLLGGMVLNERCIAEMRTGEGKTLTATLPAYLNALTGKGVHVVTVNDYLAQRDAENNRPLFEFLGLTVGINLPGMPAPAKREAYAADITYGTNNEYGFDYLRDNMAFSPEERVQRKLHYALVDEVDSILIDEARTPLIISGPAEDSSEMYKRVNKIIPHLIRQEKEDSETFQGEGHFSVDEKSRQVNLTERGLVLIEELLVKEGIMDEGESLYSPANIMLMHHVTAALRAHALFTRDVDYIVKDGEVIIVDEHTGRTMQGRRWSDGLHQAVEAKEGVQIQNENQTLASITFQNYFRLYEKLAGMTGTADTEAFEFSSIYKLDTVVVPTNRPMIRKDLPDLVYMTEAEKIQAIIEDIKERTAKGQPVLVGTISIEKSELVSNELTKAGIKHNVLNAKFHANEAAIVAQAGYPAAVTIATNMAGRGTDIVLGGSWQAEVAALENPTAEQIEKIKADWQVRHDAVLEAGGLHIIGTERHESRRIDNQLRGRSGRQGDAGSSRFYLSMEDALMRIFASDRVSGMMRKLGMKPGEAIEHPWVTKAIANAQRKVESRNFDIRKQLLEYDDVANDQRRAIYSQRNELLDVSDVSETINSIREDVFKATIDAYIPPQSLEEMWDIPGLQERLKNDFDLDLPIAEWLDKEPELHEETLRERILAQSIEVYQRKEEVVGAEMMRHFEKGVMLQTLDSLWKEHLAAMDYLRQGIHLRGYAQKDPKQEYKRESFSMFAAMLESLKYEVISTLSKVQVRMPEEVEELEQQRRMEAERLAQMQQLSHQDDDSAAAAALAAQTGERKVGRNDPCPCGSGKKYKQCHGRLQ

[3] = target: T2, Ubiquitin-activating enzyme e1, putative (Leishmania donovani (strain BPK282A1)) (UniProt E9BSI1); assay: Leishmania donovani Ubiquitin Activating Enzyme (LdE1); assay type: functional; set-up: scale not given: direction of the effect not stated beside the values; conditions: 30 µM
T2 sequence (whole entry): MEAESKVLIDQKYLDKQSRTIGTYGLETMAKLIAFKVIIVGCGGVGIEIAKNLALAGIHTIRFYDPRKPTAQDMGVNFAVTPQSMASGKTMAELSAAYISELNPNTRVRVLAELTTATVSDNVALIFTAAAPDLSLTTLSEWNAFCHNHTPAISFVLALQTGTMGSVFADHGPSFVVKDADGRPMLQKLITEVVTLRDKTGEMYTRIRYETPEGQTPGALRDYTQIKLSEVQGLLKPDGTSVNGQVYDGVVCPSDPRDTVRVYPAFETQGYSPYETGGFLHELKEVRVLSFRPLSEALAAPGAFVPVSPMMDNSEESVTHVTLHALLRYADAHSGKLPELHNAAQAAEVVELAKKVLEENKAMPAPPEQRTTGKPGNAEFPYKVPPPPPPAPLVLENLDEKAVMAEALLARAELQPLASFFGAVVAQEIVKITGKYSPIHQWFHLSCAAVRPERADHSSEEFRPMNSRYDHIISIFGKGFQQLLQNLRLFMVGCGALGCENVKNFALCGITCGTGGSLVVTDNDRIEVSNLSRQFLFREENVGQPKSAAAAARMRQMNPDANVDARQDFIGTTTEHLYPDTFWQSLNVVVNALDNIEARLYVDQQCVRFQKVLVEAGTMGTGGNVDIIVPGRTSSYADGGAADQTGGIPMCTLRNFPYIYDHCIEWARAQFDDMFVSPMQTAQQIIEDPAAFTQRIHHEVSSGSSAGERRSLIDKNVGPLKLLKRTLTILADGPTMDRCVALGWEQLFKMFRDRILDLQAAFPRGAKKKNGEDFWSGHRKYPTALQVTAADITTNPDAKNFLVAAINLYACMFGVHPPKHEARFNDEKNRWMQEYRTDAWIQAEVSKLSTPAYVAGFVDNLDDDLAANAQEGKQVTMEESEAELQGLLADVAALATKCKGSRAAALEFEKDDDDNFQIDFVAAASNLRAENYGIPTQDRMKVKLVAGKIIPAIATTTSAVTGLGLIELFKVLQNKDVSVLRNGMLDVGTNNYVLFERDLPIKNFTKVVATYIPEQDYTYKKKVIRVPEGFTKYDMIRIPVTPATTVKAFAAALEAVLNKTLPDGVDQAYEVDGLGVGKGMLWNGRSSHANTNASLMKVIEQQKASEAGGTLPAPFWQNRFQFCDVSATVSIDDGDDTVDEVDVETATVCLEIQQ

[4] = target: AMP-activated protein kinase, AMPK (Homo sapiens) (UniProt P54646+O43741+P54619+Q9UGJ0+Q9Y478+Q13131+Q9UGI9); assay: AMP-dependent Kinase enzyme assay. An in vitro enzyme assay that detects ADP turnover that is directly proportional to AMPK activity. This uses naive AMPK that is activated during the assay with MK-8722; assay type: functional; set-up: scale not given: direction of the effect not stated beside the values; conditions: 30 µM
[5] = target: Sialic acid-binding Ig-like lectin 9 (Homo sapiens) (UniProt Q9Y336); assay: Hs-Siglec9 ALPHAscreen SOP 20170721; set-up: scale not given: direction of the effect not stated beside the values; conditions: 10 µM
Chain of Sialic acid-binding Ig-like lectin 9 (Homo sapiens) (Q9Y336 whole entry): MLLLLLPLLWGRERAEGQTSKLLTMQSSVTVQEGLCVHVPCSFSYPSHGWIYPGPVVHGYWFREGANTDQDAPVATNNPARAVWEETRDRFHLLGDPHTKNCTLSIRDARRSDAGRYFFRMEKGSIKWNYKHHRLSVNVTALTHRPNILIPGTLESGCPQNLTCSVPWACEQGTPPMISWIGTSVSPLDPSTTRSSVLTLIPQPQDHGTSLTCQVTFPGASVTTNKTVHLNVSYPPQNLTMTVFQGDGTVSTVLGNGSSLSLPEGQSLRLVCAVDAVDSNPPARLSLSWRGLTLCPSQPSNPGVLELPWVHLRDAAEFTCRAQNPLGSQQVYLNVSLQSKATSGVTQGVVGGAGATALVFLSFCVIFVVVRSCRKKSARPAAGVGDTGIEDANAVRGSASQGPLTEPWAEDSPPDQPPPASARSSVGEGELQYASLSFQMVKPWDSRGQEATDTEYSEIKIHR

[6] = test system: Trypanosoma cruzi; assay: Trypanosoma cruzi phosphomannomutase and mannose-1-phosphate guanylyltransferase assay; assay type: functional; set-up: scale not given: direction of the effect not stated beside the values; conditions: 10 µM
[7] = target: T3, Arginase-2, mitochondrial (Homo sapiens) (UniProt P78540); assay: in vitro enzyme assay to detect the production of urea directly proportional to the activity of Arginase II; assay type: functional; set-up: scale not given: in the data most compounds retested in dose-response had high values
T3 sequence (whole entry): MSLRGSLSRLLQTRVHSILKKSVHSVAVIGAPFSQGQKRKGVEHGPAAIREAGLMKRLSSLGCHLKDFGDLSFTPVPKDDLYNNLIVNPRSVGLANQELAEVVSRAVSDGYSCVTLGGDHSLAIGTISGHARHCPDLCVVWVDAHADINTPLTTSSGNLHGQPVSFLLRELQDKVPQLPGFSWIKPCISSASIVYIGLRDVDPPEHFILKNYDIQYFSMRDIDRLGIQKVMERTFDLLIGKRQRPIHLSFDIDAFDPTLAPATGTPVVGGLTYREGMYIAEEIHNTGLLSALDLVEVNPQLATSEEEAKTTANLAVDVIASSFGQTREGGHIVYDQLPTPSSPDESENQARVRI

[8] = target: T4, Proteasome subunit beta (Trypanosoma cruzi) (UniProt O96673); assay: Trypanosoma cruzi proteasome chymotrypsin-like activity (TcProtChymo) assay.; assay type: functional; set-up: scale not given: in the data most compounds retested in dose-response had high values; conditions: 9.37 µM
T4 sequence (whole entry): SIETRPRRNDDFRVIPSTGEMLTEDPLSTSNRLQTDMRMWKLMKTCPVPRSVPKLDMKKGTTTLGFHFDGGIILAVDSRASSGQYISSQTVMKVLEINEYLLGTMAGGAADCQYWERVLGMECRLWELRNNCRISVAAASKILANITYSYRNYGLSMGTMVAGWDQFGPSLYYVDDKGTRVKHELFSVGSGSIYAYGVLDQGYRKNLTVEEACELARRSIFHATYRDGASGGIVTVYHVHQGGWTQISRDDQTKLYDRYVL

[9] = species on record: Homo sapiens; assay: To identify inhibition of the IFN signalling (Jak-Stat) pathway via expression of an eGFP reporter gene under the control of an IFN-stimulated response element (ISRE) containing MxA promoter.; assay type: functional; set-up: scale not given: direction of the effect not stated beside the values; conditions: 30 µM
[10] = target: T5, Tyrosyl-tRNA synthetase, putative (Trypanosoma cruzi (strain CL Brener)) (UniProt Q4DSP6); assay: Trypanosoma cruzi tyrosyl tRNA synthetase (TcYRS) _High Tyrosine SOP; assay type: functional; set-up: scale not given: in the data most compounds retested in dose-response had high values; conditions: 30 µM
T5 sequence (whole entry): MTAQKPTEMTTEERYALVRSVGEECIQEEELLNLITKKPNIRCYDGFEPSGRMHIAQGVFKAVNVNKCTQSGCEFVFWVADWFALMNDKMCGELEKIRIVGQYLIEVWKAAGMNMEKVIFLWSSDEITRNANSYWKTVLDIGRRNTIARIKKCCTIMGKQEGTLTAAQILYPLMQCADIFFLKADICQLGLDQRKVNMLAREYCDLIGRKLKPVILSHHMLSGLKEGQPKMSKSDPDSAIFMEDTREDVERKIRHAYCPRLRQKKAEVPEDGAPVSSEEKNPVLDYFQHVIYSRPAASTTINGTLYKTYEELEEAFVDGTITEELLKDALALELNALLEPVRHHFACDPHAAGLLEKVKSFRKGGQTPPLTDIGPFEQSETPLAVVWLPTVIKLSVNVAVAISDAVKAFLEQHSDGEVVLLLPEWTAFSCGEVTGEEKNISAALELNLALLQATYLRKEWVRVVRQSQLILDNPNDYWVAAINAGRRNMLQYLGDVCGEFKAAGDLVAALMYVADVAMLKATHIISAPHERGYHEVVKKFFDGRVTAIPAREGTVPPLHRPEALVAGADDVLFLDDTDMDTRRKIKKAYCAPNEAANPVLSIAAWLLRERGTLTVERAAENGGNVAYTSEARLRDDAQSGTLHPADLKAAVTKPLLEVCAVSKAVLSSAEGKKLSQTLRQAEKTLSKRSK

[11] = target: T5, Tyrosyl-tRNA synthetase, putative (Trypanosoma cruzi (strain CL Brener)); assay: Trypanosoma cruzi tyrosyl tRNA synthetase (TcYRS) SOP; assay type: functional; set-up: scale not given: direction of the effect not stated beside the values; conditions: 30 µM
[12] = target: Chromo domain-containing protein 1 (Saccharomyces cerevisiae (strain ATCC 204508 / S288c) (Baker's yeast)) (UniProt P32657); assay: ScCHD-1 Enzyme Inhibition Assay; assay type: functional; set-up: scale not given: in the data most compounds retested in dose-response had high values; conditions: 30 µM
Chain of Chromo domain-containing protein 1 (Saccharomyces cerevisiae (strain ATCC 204508 / S288c) (Baker's yeast)) (P32657 whole entry, the tested form may be a part): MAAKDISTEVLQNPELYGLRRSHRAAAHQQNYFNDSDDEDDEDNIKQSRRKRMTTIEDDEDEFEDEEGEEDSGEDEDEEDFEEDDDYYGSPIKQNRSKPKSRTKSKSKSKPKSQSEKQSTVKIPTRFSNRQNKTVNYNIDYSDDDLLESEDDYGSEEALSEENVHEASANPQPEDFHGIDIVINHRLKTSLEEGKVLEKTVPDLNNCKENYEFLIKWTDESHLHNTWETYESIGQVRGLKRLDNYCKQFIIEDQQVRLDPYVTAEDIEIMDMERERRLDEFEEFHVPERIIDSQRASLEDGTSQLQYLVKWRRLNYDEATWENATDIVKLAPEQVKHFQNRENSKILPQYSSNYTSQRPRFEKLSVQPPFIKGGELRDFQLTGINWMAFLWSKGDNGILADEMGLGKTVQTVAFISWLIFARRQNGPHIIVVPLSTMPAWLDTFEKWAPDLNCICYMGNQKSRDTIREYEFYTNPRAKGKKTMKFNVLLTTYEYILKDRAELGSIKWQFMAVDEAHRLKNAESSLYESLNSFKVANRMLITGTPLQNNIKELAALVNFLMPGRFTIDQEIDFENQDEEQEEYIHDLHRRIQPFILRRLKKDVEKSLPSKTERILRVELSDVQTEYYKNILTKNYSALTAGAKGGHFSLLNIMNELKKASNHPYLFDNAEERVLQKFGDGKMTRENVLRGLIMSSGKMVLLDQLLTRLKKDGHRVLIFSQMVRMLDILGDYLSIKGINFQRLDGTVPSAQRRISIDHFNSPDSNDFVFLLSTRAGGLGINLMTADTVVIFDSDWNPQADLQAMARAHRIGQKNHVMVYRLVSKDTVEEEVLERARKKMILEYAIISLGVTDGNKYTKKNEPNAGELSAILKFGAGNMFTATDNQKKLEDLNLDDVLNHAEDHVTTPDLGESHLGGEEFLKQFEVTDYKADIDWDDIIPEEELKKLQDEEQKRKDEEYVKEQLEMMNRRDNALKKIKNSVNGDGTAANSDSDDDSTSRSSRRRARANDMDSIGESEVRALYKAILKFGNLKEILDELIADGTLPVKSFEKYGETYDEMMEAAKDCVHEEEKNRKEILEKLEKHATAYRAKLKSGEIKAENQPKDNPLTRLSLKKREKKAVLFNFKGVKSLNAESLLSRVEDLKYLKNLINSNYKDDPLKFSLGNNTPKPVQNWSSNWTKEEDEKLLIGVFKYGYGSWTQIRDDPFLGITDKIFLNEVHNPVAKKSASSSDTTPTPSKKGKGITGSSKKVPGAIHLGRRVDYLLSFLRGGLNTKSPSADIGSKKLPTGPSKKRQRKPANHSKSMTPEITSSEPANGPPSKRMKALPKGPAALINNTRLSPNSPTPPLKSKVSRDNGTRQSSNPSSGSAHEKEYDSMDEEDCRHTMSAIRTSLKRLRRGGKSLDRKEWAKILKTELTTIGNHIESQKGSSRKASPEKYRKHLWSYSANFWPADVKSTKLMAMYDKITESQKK

| Compound | PXC50 ([1]; MAX_EFFECT 6.650831354) | PXC50 ([1]; MAX_EFFECT 11.79577465) | Percent Effect [2] [%] | Percent Effect [3] [%] | Percent Effect [4] [%] | Percent Effect [5] [%] | Percent Effect [6] [%] | Percent Effect ([7]; 33.3 µM) [%] | Percent Effect [8] [%] | Percent Effect [9] [%] | Percent Effect [10] [%] | Percent Effect [11] [%] | Percent Effect [12] [%] | Percent Effect ([7]; 30 µM) [%] | PXC50 ([1]; MAX_EFFECT 19.47743468) | PXC50 ([1]; MAX_EFFECT 35.38732394) | PXC50 ([1]; MAX_EFFECT 13.59649123) | PXC50 ([1]; MAX_EFFECT 23.4375) |
| --- | --- | --- | --- | --- | --- | --- | --- | --- | --- | --- | --- | --- | --- | --- | --- | --- | --- | --- |
| Cc1nnc(NCC2(c3ccccc3)CC2)c(C#N)c1C | < 4 | < 4 | -6.81 | 0 | -11.8 | 5.06 | -3.09 | 1.43 | 8.1 | 13 | -0.529 | 4.88 | -4.42 | – | – | – | – | – |
| O=C(Cn1nc2c(cc1=O)CCCC2)N[C@@H](Cc1ccccc1)C(=O)O | – | – | 0.621 | 9.33 | 0.52 | -1.3 | 0.197 | 0.88 | 16.1 | 24.4 | 5.29 | 12.8 | -9.91 | 0.54 | – | – | – | – |
| c1ccc(C2CCN(c3cncc(-n4cccn4)n3)CC2)cc1 | – | – | -1.56 | 8.11 | 3.62 | 3.88 | 1.17 | 5.42 | 14.1 | 10 | 9.9 | 18.3 | -4.19 | – | < 4 | < 4 | – | – |
| N#CC1CCCN(c2nc(-c3ccccc3)nc3c2CCNCC3)C1 (stereo unspecified) | – | – | -2.62 | -5.48 | -0.435 | 0.626 | -4.17 | 2 | 11.2 | 2.12 | 4.17 | 3.7 | 9.39 | – | – | – | < 4 | < 4 |
